Screening data deposited in PubChem BioAssay by National Center for Advancing Translational Sciences (NCATS).
G9a inh = qHTS Assay for Inhibitors of Histone Lysine Methyltransferase G9a; G9a H3K9 monomethylation, AlphaScreen, 2 h; Potency, µM (doses to about 102 µM), for the others: top-dose activity, negative = inhibition, most hits filed as inhibitors; actives 8.8% (n = 350,000); AID 504332, 2011; note: % is set by controls: 0 for no effect and ±100 for the full control effect; nearly all actives have a fitted effect of over 75% in size
Target sequence (Q96KQ7 913-1193 limits assumed): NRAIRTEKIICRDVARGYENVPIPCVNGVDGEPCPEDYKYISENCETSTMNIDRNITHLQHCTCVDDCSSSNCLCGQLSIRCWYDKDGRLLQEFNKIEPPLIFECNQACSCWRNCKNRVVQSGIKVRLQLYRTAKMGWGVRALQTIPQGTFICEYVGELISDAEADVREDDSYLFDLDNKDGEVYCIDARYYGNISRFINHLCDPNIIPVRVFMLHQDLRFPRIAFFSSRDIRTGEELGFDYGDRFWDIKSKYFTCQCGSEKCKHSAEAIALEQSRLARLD
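Quantitative HTS format: methyltransferase activity on a biotin-tagged H3K9 peptide is measured by AlphaScreen, using a rabbit anti-monomethyl-H3K9 antibody with streptavidin donor and anti-IgG acceptor beads. Final levels are 20 nM enzyme, 500 nM peptide, 20 uM SAM; 2 h RT.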
GLS inhibitor = qHTS for Inhibitors of Glutaminase (GLS) | Glutaminase kidney isoform, mitochondrial (Homo sapiens), O94925 | GLS enzymatic activity, qHTS titration | Potency, µM (titrated, usually from 45.5 µM), without a hit: at the highest dose activity change, negative = inhibition, usual class: inhibitors | actives 0.21% (n = 410,000) | AID 624170, 2012; note: % is set by controls: 0 for no effect and ±100 for the full control effect
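Assay buffer: 45 mM KH2PO4 pH 8.2, 0.02% Tween-20. hKGA acts on L-glutamine (1 mM solution added); product glutamate is reported by an oxidase/peroxidase Amplex Red coupling, with fluorescence taken at baseline and 30 min.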
HP1b chromo inh = HTS for Inhibitors of HP1-beta Chromodomain Interactions with Methylated Histone Tails; Chromobox protein homolog 1 (Homo sapiens), P83916; AlphaScreen HP1-beta / biotin-H3K9me3 peptide binding; Potency, µM (highest dose often 114 µM), for inactives: at the top dose activity change, negative = inhibition, actives largely listed as inhibitors; actives 0.56% (n = 390,000); note: nearly all actives have a fitted effect of over 70% in size
Target sequence (P83916 whole entry, looked up): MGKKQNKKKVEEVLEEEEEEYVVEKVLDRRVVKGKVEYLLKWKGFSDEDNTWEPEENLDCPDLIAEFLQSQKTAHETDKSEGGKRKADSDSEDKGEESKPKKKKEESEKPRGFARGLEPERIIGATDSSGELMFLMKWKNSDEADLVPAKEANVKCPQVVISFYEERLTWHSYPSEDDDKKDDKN
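AlphaScreen: HP1-beta (50 nM) preformed 30 min with biotin-H3(1-18)K9me3 peptide (50 nM) in PBS pH 7.4, 0.01% Tween-20. Compound added for 30 min at RT, then streptavidin donor/nickel chelate acceptor beads (10 ug/mL) for 30 min.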
BAZ2B block = qHTS Assay for Inhibitors of BAZ2B; Potency, µM (top dose mostly 114 µM), inactives show top-dose activity change, negative = inhibition, hits mostly inhibitors; actives 4.4% (n = 360,000); AlphaScreen BAZ2B-H3K14Ac peptide displacement; Bromodomain adjacent to zinc finger domain protein 2B (Homo sapiens), Q9UIF8; AID 504333, 2011; note: % is set by controls: 0 for no effect and ±100 for the full control effect; nearly all actives have a fitted effect of over 60% in size
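Multi-concentration screen (max 110 uM) measuring displacement of acetylated histone H3 peptide from BAZ2B by AlphaScreen, using 50 nM protein, 50 nM peptide and 10 ug/mL streptavidin donor plus Ni-chelate acceptor beads.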
L3MBTL1 block = qHTS Assay for the Inhibitors of L3MBTL1; AlphaScreen L3MBTL1–H3K9me1 peptide binding; Potency, µM (highest dose often 57.1 µM), without a hit: at the highest dose activity, negative = inhibition, most hits filed as inhibitors; AID 485360, 2010; Lethal(3)malignant brain tumor-like protein 1 (Homo sapiens), Q9Y468; actives 0.66% (n = 230,000); note: % is set by controls: 0 for no effect and ±100 for the full control effect; nearly all actives have a fitted effect of over 60% in size
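AlphaScreen assay: L3MBTL1 (50 nM final) was preincubated 30 min at room temperature with biotinylated H3(1-15)K9me1 peptide (75 nM final), then 30 min with library compounds; streptavidin donor and nickel chelate acceptor beads (10 ug/mL final) added, 30 min dark.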
JMJD2A Tudor inh = qHTS Assay for Inhibitors of JMJD2A-Tudor Domain; AlphaScreen JMJD2A-Tudor / H3K4me3 peptide binding; Potency, µM (top dose mostly 114 µM), for the others: at the highest dose activity change, negative = inhibition, actives largely listed as inhibitors; actives 4.4% (n = 390,000); note: % is set by controls: 0 for no effect and ±100 for the full control effect; nearly all actives have a fitted effect of over 50% in size
* hit, by the source's call; [ ] = dose if it differs, or a comment. Rows were chosen to be rich in hits. Some 10% of all compounds tested hit in one or more screens of this group. Calls come from the whole dose curve; as a rule, active = well fitted curve in the direction sought with a large enough effect; inconclusive = small, poorly fitted or top-dose-only effect, or another doubt; inactive = no such curve, though single readings can be large; an effect the other way counts as inactive or inconclusive. Potency is the fitted concentration of half-maximal effect.

Screening COc1ccc2c(C)cc3n[nH]c(=S)n3c2c1 returned G9a inh 1µM*, GLS inhibitor inconclusive, HP1b chromo inh inconclusive, BAZ2B block inconclusive, L3MBTL1 block -1% and JMJD2A Tudor inh 0.71µM*.
Cc1ccc2nc(N/N=C/c3ccco3)cc(C)c2c1 was read as G9a inh inconclusive, GLS inhibitor 14%, HP1b chromo inh -4%, BAZ2B block 45µM*, L3MBTL1 block -11% and JMJD2A Tudor inh inconclusive.
COc1ccc(O)c(/C=N/NC(=O)c2c(C)nnn2-c2nonc2N)c1 was read as G9a inh 79µM*, GLS inhibitor -8%, HP1b chromo inh 17%, BAZ2B block inconclusive and JMJD2A Tudor inh inconclusive.
Screening CC1CCCN(C(=O)c2ccc([N+](=O)[O-])o2)C1 (stereo not given) returned G9a inh 15%, GLS inhibitor 1%, HP1b chromo inh 24%, BAZ2B block 0% and JMJD2A Tudor inh -11%.
CCCCCC(=O)OCCc1c(C)nc2nc[nH]n2c1=O was read as G9a inh 6%, GLS inhibitor -3%, HP1b chromo inh 49%, BAZ2B block -38% and JMJD2A Tudor inh 5%[11.4 µM].
`CC1Cc2cc(S(=O)(=O)CCC(=O)NCc3ccccc3Cl)ccc2N1C(=O)C1CC1` (stereo not given) gave G9a inh 1%[59 µM], GLS inhibitor 2%, HP1b chromo inh 43%, BAZ2B block -3% and JMJD2A Tudor inh 11%.
Screening Cc1ccc(S(=O)(=O)Nc2cc(=O)[nH]c(SCC(=O)Nc3ccccc3Cl)n2)cc1 returned G9a inh 56µM*, GLS inhibitor -4%, HP1b chromo inh 44%, BAZ2B block 56µM*, L3MBTL1 block 1% and JMJD2A Tudor inh -2%.
`COc1ccc(C(=O)Nc2nc3n(n2)C(c2ccccc2)C=C(c2ccccc2)N3)cc1` (stereo not given) gave G9a inh 25µM*, GLS inhibitor 4%, HP1b chromo inh 39%, BAZ2B block 22µM* and JMJD2A Tudor inh 79µM*.
Screening O=S(=O)(c1ccc(F)cc1)N(Cc1nc(-c2ccc(Cl)cc2)no1)C1CCCCC1 returned G9a inh 35%[59 µM], GLS inhibitor -1%, HP1b chromo inh 65%, BAZ2B block 15% and JMJD2A Tudor inh 15%.
Screening O=S(=O)(Nc1cccc2ccccc12)c1ccc2ccccc2c1 returned HP1b chromo inh inconclusive and JMJD2A Tudor inh 79µM*.
`Cc1ccc(CNC(=O)c2c(C)oc3ncnc(N4CCOCC4)c23)cc1` gave G9a inh 3%[59 µM], GLS inhibitor 0%, HP1b chromo inh 32%, BAZ2B block 10%[57.1 µM] and JMJD2A Tudor inh -5%.
O=C(O)/C=C\C(=O)Nc1ccc(N2CCN(c3ccc(F)cc3)CC2)cc1 was read as GLS inhibitor 39%, HP1b chromo inh inconclusive, BAZ2B block inconclusive, L3MBTL1 block inconclusive and JMJD2A Tudor inh inconclusive.
`Cc1[nH]c2ccccc2c1SCCNC(=O)c1ccc(F)cc1` gave G9a inh -3%[59 µM], GLS inhibitor -1%, HP1b chromo inh 14%, BAZ2B block -23% and JMJD2A Tudor inh inconclusive.
`COc1ccccc1/C=C/c1nc(C#N)c(N2CCN(c3ccccc3)CC2)o1` gave G9a inh -46%[59 µM], GLS inhibitor -1%, HP1b chromo inh -9%, BAZ2B block inconclusive and JMJD2A Tudor inh -14%.
Screening Cc1ccc(C2C=C(c3ccccc3OC(F)F)Nc3ncnn32)cc1 (stereo not given) returned G9a inh inconclusive, GLS inhibitor 4%, HP1b chromo inh 35%, BAZ2B block -7%, L3MBTL1 block -3% and JMJD2A Tudor inh -17%.
Screening Oc1c(Cl)cc(Cl)c2cccnc12 returned G9a inh 40µM*, GLS inhibitor 0%, HP1b chromo inh -5% and JMJD2A Tudor inh 28µM*.
For CCc1ccccc1NC(=O)C1CCCN(c2nnc(-n3c(C)ccc3C)s2)C1 (stereo not given) the results were G9a inh -16%[59 µM], GLS inhibitor -12%, HP1b chromo inh -8%, BAZ2B block -18% and JMJD2A Tudor inh -32%.
`Cc1cccc(NC(=O)CSc2nnc(C)c(=O)n2N)c1` gave G9a inh 17%, GLS inhibitor -12%, HP1b chromo inh 21% and JMJD2A Tudor inh -4%.
Screening NC(=O)[C@@H]1CCCN1 returned G9a inh 14%[59 µM].
CCOC(=O)C1=C(O)/C(=C/c2ccc(CNC(=O)C(=O)Nc3ccc(C)cc3)o2)N=C1C was read as G9a inh 32µM*, GLS inhibitor 4%, HP1b chromo inh 4%, BAZ2B block 50µM* and JMJD2A Tudor inh -14%.
For CCOC(=O)c1oc2ccc(CNCCO)c(Cl)c2c1C the results were G9a inh 9%, GLS inhibitor 0%, HP1b chromo inh 2%, BAZ2B block 10%, L3MBTL1 block -7% and JMJD2A Tudor inh -5%[57.1 µM].
Screening O=C1OC2(CCCCC2)CC2=C1C1O[C@](c3ccsc3)(Cc3c1ccc1ccccc31)O2 returned BAZ2B block -4%[22.9 µM].
COc1ccc(NS(=O)(=O)c2ccc3[nH]c4c(c3c2)CCCCC4)cc1 was read as G9a inh inconclusive, GLS inhibitor 11%, HP1b chromo inh inconclusive, BAZ2B block 2%[57.1 µM] and JMJD2A Tudor inh 32µM*.
CSc1ccc(/C=N/N2CCN(Cc3ccccc3)CC2)cc1 was read as GLS inhibitor 3%, HP1b chromo inh 45µM*, BAZ2B block 13µM*, L3MBTL1 block -13% and JMJD2A Tudor inh 45µM*.
Screening O=S1(=O)C=C(SCCN2CCCCC2)c2ccccc21 returned G9a inh 50µM*, GLS inhibitor 1%, HP1b chromo inh 37%, BAZ2B block -8%, L3MBTL1 block -7% and JMJD2A Tudor inh 13%.
